Results as given in PubChem BioAssay AID1159580 (chemical genetic matrix, 2015).
Screen size: about 5,500 compounds; about 2,000 (36%) were called active. About 18% were inconclusive and are not listed. No stated cut-off is given here; in the data, active means normalized growth mostly below about 0.91 (no sharp cut-off); inconclusive means no clear call, values can overlap the other calls; inactive means mostly above about 0.92. The list shows a part of the results.

Assay: chemical genetic growth profiling, strain panel (AID 1159580);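 further: tested at 20 µM; growth read once vehicle control cultures reached saturation at 30 °C; 1 = growth at the plate median or of vehicle wells; lower values mean less growth of the strain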
Details: growth OD

Measured: normalized growth

CC(C)CC1C(=O)N2CCC[C@H]2C2(O)O[C@](NC(=O)C3C=C4c5cccc6[nH]c(Br)c(c56)C[C@H]4N(C)C3)(C(C)C)C(=O)N12 (stereo partly specified)
inactive: S. cerevisiae deletion strains, locus YKL009W, strain mrt4, active compounds read low 0.983 | S. cerevisiae deletion strains, locus YKL068W, active compounds read low 0.97 | S. cerevisiae deletion strains, locus YKL085W, strain MDH1 (second series), active compounds read low 0.963 | S. cerevisiae deletion strains, locus YKL085W, strain MDH1, active compounds read low 0.963 | S. cerevisiae deletion strains, locus YKL160W, strain elf1, active compounds read low 0.993 | S. cerevisiae deletion strains, locus YKL190W, strain CNB1, active compounds read low 0.979 | S. cerevisiae deletion strains, locus YKR001C, strain vps1, active compounds read low 0.989 | S. cerevisiae deletion strains, locus YKR026C, strain gcn3, active compounds read low 0.998 | S. cerevisiae deletion strains, locus YKR091W, strain srl3, active compounds read low 0.979 | S. cerevisiae deletion strains, locus YLL001W, strain dnm1, active compounds read low 0.988 | S. cerevisiae deletion strains, locus YLL026W, active compounds read low 0.977 | S. cerevisiae deletion strains, locus YLL041C, strain sdh2, active compounds read low 0.982 | S. cerevisiae deletion strains, locus YLR027C, strain aat2, active compounds read low 0.977 | S. cerevisiae deletion strains, locus YLR039C, strain RIC1, active compounds read low 0.905 | S. cerevisiae deletion strains, locus YLR058C, strain SHM2, active compounds read low 0.988 | S. cerevisiae deletion strains, locus YLR102C, strain apc9, active compounds read low 0.973 | S. cerevisiae deletion strains, locus YLR113W, strain HOG1, active compounds read low 0.945 | S. cerevisiae deletion strains, locus YLR221C, strain rsa3, active compounds read low 0.983 | S. cerevisiae deletion strains, locus YLR258W, strain gsy2, active compounds read low 0.997 | S. cerevisiae deletion strains, locus YLR262C, strain YPT6 (second series), active compounds read low 0.944 | S. cerevisiae deletion strains, locus YLR262C, strain YPT6, active compounds read low 0.951 | S. cerevisiae deletion strains, locus YLR268W, strain sec22, active compounds read low 0.98 | S. cerevisiae deletion strains, locus YLR320W, strain mms22, active compounds read low 0.982 | S. cerevisiae deletion strains, locus YLR330W, strain CHS5, active compounds read low 0.975 | S. cerevisiae deletion strains, locus YLR342W, strain FKS1 (second series), active compounds read low 0.995 | S. cerevisiae deletion strains, locus YLR342W, strain FKS1, active compounds read low 0.983 | S. cerevisiae deletion strains, locus YLR357W, strain rsc2, active compounds read low 0.933 | S. cerevisiae deletion strains, locus YLR370C, strain arc18, active compounds read low 0.966 | S. cerevisiae deletion strains, locus YLR371W, strain rom2, active compounds read low 0.977 | S. cerevisiae deletion strains, locus YLR384C, strain iki3, active compounds read low 0.987 | S. cerevisiae deletion strains, locus YLR418C, strain cdc73, active compounds read low 0.978 | S. cerevisiae deletion strains, locus YML016C, strain PPZ1, active compounds read low 0.983 | S. cerevisiae deletion strains, locus YML032C, strain rad52, active compounds read low 0.982 | S. cerevisiae deletion strains, locus YML120C, strain ndi1, active compounds read low 0.992 | S. cerevisiae deletion strains, locus YML124C, strain tub3, active compounds read low 0.973 | S. cerevisiae deletion strains, locus YMR058W, strain fet3, active compounds read low 0.973 | S. cerevisiae deletion strains, locus YMR078C, strain ctf18, active compounds read low 0.98 | S. cerevisiae deletion strains, locus YMR125W, strain sto1, active compounds read low 0.99 | S. cerevisiae deletion strains, locus YMR129W, active compounds read low 0.977 | S. cerevisiae deletion strains, locus YMR205C, strain PFK2, active compounds read low 0.97 | S. cerevisiae deletion strains, locus YMR223W, strain ubp8, active compounds read low 0.986 | S. cerevisiae deletion strains, locus YMR231W, strain pep5, active compounds read low 0.99 | S. cerevisiae deletion strains, locus YMR263W, strain SAP30, active compounds read low 0.981 | S. cerevisiae deletion strains, locus YMR307W, strain GAS1, active compounds read low 1.07 | S. cerevisiae deletion strains, locus YNL067W, strain RPL9B, active compounds read low 0.988 | S. cerevisiae deletion strains, locus YNL071W, strain lat1, active compounds read low 0.993 | S. cerevisiae deletion strains, locus YNL128W, strain TEP1, active compounds read low 0.97 | S. cerevisiae deletion strains, locus YNL153C, strain GIM3, active compounds read low 0.986 | S. cerevisiae deletion strains, locus YNL183C, strain NPR1, active compounds read low 0.938 | S. cerevisiae deletion strains, locus YNL209W, strain ssb2, active compounds read low 0.989 | S. cerevisiae deletion strains, locus YNL233W, strain BNI4, active compounds read low 0.986 | S. cerevisiae deletion strains, locus YNL248C, strain rpa49, active compounds read low 0.993 | S. cerevisiae deletion strains, locus YNL250W, strain rad50, active compounds read low 0.952 | S. cerevisiae deletion strains, locus YNL271C, strain bni1, active compounds read low 0.976 | S. cerevisiae deletion strains, locus YNL298W, strain CLA4, active compounds read low 0.986 | S. cerevisiae deletion strains, locus YNL307C, strain MCK1, active compounds read low 0.981 | S. cerevisiae deletion strains, locus YNL322C, strain KRE1 (second series), active compounds read low 0.992 | S. cerevisiae deletion strains, locus YNL322C, strain KRE1, active compounds read low 0.978 | S. cerevisiae deletion strains, locus YNR049C, strain mso1, active compounds read low 0.971 | S. cerevisiae deletion strains, locus YNR052C, strain pop2, active compounds read low 1 | S. cerevisiae deletion strains, locus YOL006C, strain TOP1, active compounds read low 1.02 | S. cerevisiae deletion strains, locus YOL012C, strain htz1 0.94 | S. cerevisiae deletion strains, locus YOL147C, strain pex11, active compounds read low 0.969 | S. cerevisiae deletion strains, locus YOR001W, strain rrp6, active compounds read low 0.997 | S. cerevisiae deletion strains, locus YOR061W, strain CKA2, active compounds read low 0.98 | S. cerevisiae deletion strains, locus YOR069W, strain VPS5, active compounds read low 0.983 | S. cerevisiae deletion strains, locus YOR070C, strain gyp1, active compounds read low 0.985 | S. cerevisiae deletion strains, locus YOR080W, strain dia2, active compounds read low 0.974 | S. cerevisiae deletion strains, locus YOR083W, strain WHI5, active compounds read low 0.995 | S. cerevisiae deletion strains, locus YOR106W, strain vam3, active compounds read low 1.07 | S. cerevisiae deletion strains, locus YOR136W, strain idh2, active compounds read low 0.987 | S. cerevisiae deletion strains, locus YOR144C, strain elg1, active compounds read low 0.979 | S. cerevisiae deletion strains, locus YOR184W, strain ser1, active compounds read low 0.995 | S. cerevisiae deletion strains, locus YOR231W, strain MKK1, active compounds read low 0.981 | S. cerevisiae deletion strains, locus YOR265W, strain rbl2, active compounds read low 0.971 | S. cerevisiae deletion strains, locus YOR270C, strain vph1, active compounds read low 1.07 | S. cerevisiae deletion strains, locus YOR290C, strain snf2, active compounds read low 0.977 | S. cerevisiae deletion strains, locus YOR316C, strain cot1, active compounds read low 0.976 | S. cerevisiae deletion strains, locus YPL051W, strain arl3, active compounds read low 0.985 | S. cerevisiae deletion strains, locus YPL055C, strain LGE1, active compounds read low 1 | S. cerevisiae deletion strains, locus YPL078C, strain atp4, active compounds read low 0.984 | S. cerevisiae deletion strains, locus YPL106C, strain sse1, active compounds read low 0.941 | S. cerevisiae deletion strains, locus YPL240C, strain hsp82, active compounds read low 0.99 | S. cerevisiae deletion strains, locus YPL241C, strain CIN2, active compounds read low 0.988 | S. cerevisiae deletion strains, locus YPL256C, strain CLN2, active compounds read low 0.99 | S. cerevisiae deletion strains, locus YPR119W, strain clb2, active compounds read low 0.988 | S. cerevisiae deletion strains, locus YPR141C, strain kar3, active compounds read low 0.938 | S. cerevisiae deletion strains, locus YPR163C, strain tif3, active compounds read low 0.975 | S. cerevisiae deletion strains, locus YPR167C, strain met16, active compounds read low 0.97 | S. cerevisiae deletion strains, strain wtn01, active compounds read low 0.975 | S. cerevisiae strains, strain wild type, active compounds read low 0.983
